Assay outcomes deposited in PubChem by National Center for Advancing Translational Sciences (NCATS).
Hits are enriched below; roughly 20% of the tested compounds scored in any of these assays.
Pf growth 96h – P. falciparum growth inhibition at 96 hours; AID 504834; Potency, µM (doses to about 28.7 µM), for the others: at the top dose activity change, negative = inhibition, most hits filed as inhibitors; hit rate 6.9% among 320,000; P. falciparum luciferase reporter growth, 96 h; note: potency is the fitted concentration of half-maximal effect; % is set by controls: 0 for no effect and ±100 for the full control effect
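Two-generation exposure (96 h) targets delayed-death phenotype. Reporter parasites carrying integrated firefly luciferase, in red cells at 2% hematocrit and 0.05% parasitemia final, kept at 37 C, 5% CO2; luminescence loss indicates inhibition.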
Pf growth 48h – inhibits P. falciparum growth in the first generation, 48 h | P. falciparum luciferase growth in erythrocytes, 48 h | Potency, µM (doses to about 28.7 µM), inactives show at the highest dose activity change, negative = inhibition, actives largely listed as inhibitors | hit rate 5.9% among 310,000 | AID 504832; note: potency is the fitted concentration of half-maximal effect; % is set by controls: 0 for no effect and ±100 for the full control effect
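Erythrocytes infected with P. falciparum carrying an integrated firefly luciferase reporter (2% hematocrit, 0.1% parasitemia final) were exposed to compounds in RPMI 1640 with 0.5% Albumax at 37 C, 5% CO2. Growth inhibition was scored as reduced luminescence.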
HCMV inh – inhibitors of human cytomegalovirus; HFF cells, HCMV-luciferase reporter, 72 h; hits give low values; hit rate 4.5% among 410,000; activity change, negative = inhibition, % at 57.5 µM; in the data active = activity change below about -60%; inconclusive = no clear call, values can overlap the other calls; inactive = above about -39%; note: % is set by controls: 0 for no effect and ±100 for the full control effect
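Cell-based, HFFs, 1000 cells/well, 16 h 37C; cpds in DMSO + HCMV-luc, MOI 1 PFU/cell; 72 h 37C; OneGlo luminescence after 5 min RT; norm. to buffer vs Salinomycin 10uM.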
Shiga inhibitor – blocks Shiga toxin action in Vero cells. Vero cells, Shiga toxin protein synthesis inhibition reporter. inhibition, % at 38.7 µM. hit rate 9.2% among 290,000. AID 2315; in the data active = inhibition mostly above about 28%, no sharp cut-off; inactive = mostly below about 43%; note: 0% is about no effect
Cycloheximide cs – affects cycloheximide protein synthesis inhibition readout, counter-screen; hit rate 12% among 300,000; cell reporter, cycloheximide protein synthesis inhibition counterscreen; max response, %; AID 2314; in the data active = max response mostly above about 13%, no sharp cut-off; inactive = mostly below about 14%; note: read at 38.3 µM for the half of the compounds with a filed dose; 0% is about no effect
Numbers without * were called inactive; [ ] = dose if it differs, or a comment. Unless noted, calls come from the whole dose curve; as a rule, active = well fitted inhibition curve with a large enough effect; inconclusive = small, poorly fitted or top-dose-only effect, or another doubt; inactive = no such curve, though single readings can be large or run the other way.

What do the screens show for `CC(C)(C)C1C/C(=C/c2ccccn2)C(=O)/C(=C/c2ccccn2)C1` (stereo not given)?
Pf growth 96h: -21%; Pf growth 48h: 2.1µM*; Shiga inhibitor: -23; Cycloheximide cs: -11

Results for COC(=O)C1=C(c2ccc(F)cc2OCc2ccccc2)C[C@@H]2CC[C@H]1N2C(=O)N1CCC(O)CC1 ?
Pf growth 96h: inconclusive; Pf growth 48h: 12µM*

What do the screens show for `Cc1ccc(NC(=O)c2cncc(Br)c2)cc1S(=O)(=O)N(C)C`?
Pf growth 96h: 12%; Pf growth 48h: 84%; HCMV inh: 40; Shiga inhibitor: 99*; Cycloheximide cs: 38*

Results for CC1=C(C(=O)OCC2CCCO2)C(c2ccccc2)C2=C(CC(C)(C)CC2=O)N1 (stereo not given) ?
Pf growth 96h: -17%; Pf growth 48h: inconclusive; HCMV inh: inconclusive; Shiga inhibitor: -5; Cycloheximide cs: -3

How did Nc1c(C(=O)NCc2ccco2)c2nc3ccccc3nc2n1CCc1ccccc1 do in these assays?
Pf growth 96h: -100%; Pf growth 48h: inconclusive; HCMV inh: -69*; Shiga inhibitor: 17; Cycloheximide cs: 8

Results for CC(C)(Oc1ccc(Cl)cc1)C(=O)NCC1CCCO1 (stereo not given) ?
Pf growth 96h: -2%; Pf growth 48h: 32%; HCMV inh: -11

Results for Cc1cc(C)c2nc3sc(C(=O)N4CCOCC4)c(N)c3cc2c1 ?
Pf growth 96h: inactive; Pf growth 48h: 248%; HCMV inh: -94*; Shiga inhibitor: 101*; Cycloheximide cs: 29*

How did Cc1cc(C)cc(NC(=O)CS(=O)(=O)c2ccccc2)c1 do in these assays?
Pf growth 96h: -24%; Pf growth 48h: -3%; HCMV inh: 5; Shiga inhibitor: 21; Cycloheximide cs: -2

What do the screens show for `O=S(=O)(c1ccc2c(c1)OCCO2)N1CCN(S(=O)(=O)c2ccccc2F)CC1`?
Shiga inhibitor: -4; Cycloheximide cs: 1

Results for CCOP(=O)(OCC)/C(C#N)=C(\O)c1ccc(OC)cc1 ?
Pf growth 96h: 95%; Pf growth 48h: -10%; HCMV inh: 17; Shiga inhibitor: 4; Cycloheximide cs: 3

Results for CCC(=O)N1CCc2cc(S(=O)(=O)N(C)c3cccc(C)c3)ccc21 ?
HCMV inh: -20

How did COC(=O)c1ccc(N2CCC(C)CC2)c(N)c1 do in these assays?
Pf growth 96h: -97%; HCMV inh: -20; Shiga inhibitor: 45; Cycloheximide cs: 38*

How did COc1ccc(-n2cc(C(=O)Oc3cc(C)cc(C)c3)c3ccccc3c2=O)cc1 do in these assays?
HCMV inh: 16

Results for COc1ccc(N2CCN(S(=O)(=O)c3ccc4c(c3)CC(C)N4C(C)=O)CC2)cc1 (stereo not given) ?
HCMV inh: -72*

Results for O=c1c2ccccc2nc(/C=C/c2ccc(F)cc2)n1-c1ccccn1 ?
Pf growth 96h: -24%; Pf growth 48h: 5%; Shiga inhibitor: -9; Cycloheximide cs: -3

How did O=C1Nc2ccccc2C(=O)N2[C@H](c3cccc(Br)c3)[C@@H]3C(=O)N(Cc4ccccc4)C(=O)[C@@H]3[C@H]12 do in these assays?
Pf growth 96h: -28%; Pf growth 48h: -29%; HCMV inh: -60*; Shiga inhibitor: -3; Cycloheximide cs: 2

What do the screens show for `COc1ccccc1CNC(=O)CCN1C(=O)COc2ccc(C)cc21`?
Pf growth 96h: 6%; Pf growth 48h: 3%; HCMV inh: -13; Shiga inhibitor: -14; Cycloheximide cs: -3

How did COc1cccc(CNC(=O)[C@@H]2[C@@H](CO)[C@@H]3Cn4c(ccc(-c5cncnc5)c4=O)[C@H]2N3C(C)=O)c1 do in these assays?
HCMV inh: -101*

What do the screens show for `COc1cc2c(cc1O)[C@@H]1Cc3ccc(OC)c(O)c3CN1CC2`?
Pf growth 96h: 6.6µM*; Pf growth 48h: 12µM*; HCMV inh: -15

Results for O=C(NCc1ccccc1)c1nccnc1CO ?
Pf growth 96h: 10µM*; Pf growth 48h: -21%[0.00184 µM]; HCMV inh: -14; Shiga inhibitor: -7; Cycloheximide cs: -5

Results for CCOC(=O)C1=C(c2ccccc2)c2ccccc2N(S(=O)(=O)C(F)(F)F)C1C(=O)OCC (stereo not given) ?
HCMV inh: -16

Results for Cc1ccc(N(CC(=O)Nc2ccc(Br)cc2)S(=O)(=O)c2cccs2)cc1 ?
HCMV inh: -19

How did CC1=CC(C)(C)[N+](C)(C)c2ccc(C)cc21 do in these assays?
Pf growth 96h: inconclusive; Pf growth 48h: 2.6µM*; HCMV inh: -32; Shiga inhibitor: 10; Cycloheximide cs: -3

What do the screens show for `Cc1cccc(N2CC(c3nc4ccc(C)cc4[nH]3)CC2=O)c1` (stereo not given)?
HCMV inh: -7

How did O=C(O)C(Cc1cc(Cl)ccc1Cl)Sc1nc2ccccc2[nH]1 (stereo not given) do in these assays?
Pf growth 96h: 0%; Pf growth 48h: 47%; HCMV inh: 0; Shiga inhibitor: 8; Cycloheximide cs: -1

How did CCC(C)(C)n1nnnc1C(c1ccccc1F)N1CCN(C(=O)c2ccco2)CC1 (stereo not given) do in these assays?
Pf growth 96h: 21%; Pf growth 48h: -24%; HCMV inh: -9; Shiga inhibitor: -3; Cycloheximide cs: -5

What do the screens show for `Cc1ccnc(NS(=O)(=O)c2ccc(NC(=O)c3cccc(Cl)c3)cc2)n1`?
HCMV inh: 2

How did COc1cc(-c2cnc3c(NC=O)cc(-c4ccccc4Cl)cn23)cc(OC)c1OC do in these assays?
HCMV inh: -77*

How did CCCCn1c(NC(=O)CC)c(C#N)c2nc3ccccc3nc21 do in these assays?
Pf growth 96h: 46%; Pf growth 48h: 30%; HCMV inh: -4; Shiga inhibitor: 8; Cycloheximide cs: 0

Results for CC(=O)N(C)C[C@H]1Oc2ncc(Br)cc2C(=O)N([C@H](C)CO)C[C@@H]1C ?
HCMV inh: 22

Results for COc1ccc(-c2nc3ccccc3c(=O)n2-c2c(C)n(C)n(-c3ccccc3)c2=O)cc1 ?
Pf growth 96h: 78%; Pf growth 48h: -6%; HCMV inh: -21; Shiga inhibitor: 11; Cycloheximide cs: 2

How did COC(=O)c1sc(N)nc1CCNC(=O)OC(C)(C)C do in these assays?
HCMV inh: 5

What do the screens show for `Cc1ccc2nc(SCC(=O)c3c(C)[nH]c4ccccc34)[nH]c2c1`?
Pf growth 96h: -18%; Pf growth 48h: 39%; HCMV inh: inconclusive; Shiga inhibitor: 33; Cycloheximide cs: 21*

How did CCOc1ccc(C(=O)N2CCC(c3noc(-c4ccc(S(=O)(=O)N5CCCC5)cc4)n3)CC2)cc1 do in these assays?
HCMV inh: 14
